Results from PubChem BioAssay (NCI).
The panel holds about 79,000 compounds, 15% with a hit somewhere; the sample as a whole holds those more often. A number with no mark means an inactive call. Activity calls are given as the source filed them. No stated cut-off is given here; in the data, active means growth inhibition above about 70%; inactive means the rest.

Columns and labels:
[1] = NCI Yeast Anticancer Drug Screen. Data for the rad52 strain (AID 147);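 further: 0% = growth of vehicle-treated control cultures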; details: S. cerevisiae rad52 mutant growth inhibition, stronger effect = higher value
Summary of the method: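 Read-out: growth inhibition versus vehicle-treated controls. Cells were a DNA repair-deficient yeast strain treated with compounds.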

[2] = NCI Yeast Anticancer Drug Screen. Data for the rad50EPP+ strain (AID 151);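 further: 0% = growth of vehicle-treated control cultures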; details: S. cerevisiae rad50 mutant strain, stronger effect = higher value
Summary of the method: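 Growth inhibition read against vehicle controls in rad50EPP+ yeast, a strain altered in DNA damage repair, after compound exposure.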

[3] = NCI Yeast Anticancer Drug Screen. Data for the mgt1 strain (AID 153); details: S. cerevisiae mgt1 mutant growth inhibition, stronger effect = higher value
Summary of the method: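 mgt1 yeast grown with test compound; read-out is growth inhibition versus vehicle-treated cultures.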

[4] = NCI Yeast Anticancer Drug Screen. Data for the rad50 strain (AID 155);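 further: 0% = growth of vehicle-only cultures of the same strain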; details: S. cerevisiae rad50 strain growth inhibition, stronger effect = higher value
Summary of the method: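 Genetically altered yeast (DNA repair pathway); compound treatment; growth inhibition vs vehicle ctrl.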

[5] = NCI Yeast Anticancer Drug Screen. Data for the mec2-1 strain (AID 157); details: S. cerevisiae mec2-1 strain, stronger effect = higher value
Summary of the method: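 Yeast mec2-1 mutant treated with compound. Readout: growth inhibition vs vehicle controls.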

[6] = NCI Yeast Anticancer Drug Screen. Data for the rad14 strain (AID 159);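 further: 0% = growth of vehicle-treated control cultures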; details: S. cerevisiae rad14 strain growth inhibition, stronger effect = higher value
Summary of the method: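 Test compounds were applied to a repair-deficient yeast strain. Its growth was then compared with that of cultures given vehicle alone, and inhibition was expressed relative to those controls.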

[7] = NCI Yeast Anticancer Drug Screen. Data for the sgs1 mgt1 strain (AID 161);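 further: 0% = growth of cultures given vehicle only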; details: S. cerevisiae sgs1 mgt1 strain, stronger effect = higher value
Summary of the method: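 Read-out: growth inhibition vs vehicle controls. Cells: mutant yeast strain deficient in DNA damage repair.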

[8] = NCI Yeast Anticancer Drug Screen. Data for the CLN2oe strain (AID 163);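 further: 0% = growth of vehicle-only control cultures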; details: S. cerevisiae CLN2oe strain, stronger effect = higher value
Summary of the method: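 Read-out: yeast growth inhibition, expressed relative to vehicle-only controls. The strain bears an engineered cell-cycle alteration.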

[9] = NCI Yeast Anticancer Drug Screen. Data for the cln2 rad14 strain (AID 165);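 further: 0% = growth equal to vehicle treated cultures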; details: S. cerevisiae cln2 rad14 strain, stronger effect = higher value
Summary of the method: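 cln2 rad14 yeast strain; compound exposure; growth inhibition read vs vehicle controls.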

[10] = NCI Yeast Anticancer Drug Screen. Data for the bub3 strain (AID 167); details: S. cerevisiae bub3 mutant strain, stronger effect = higher value
Summary of the method: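 Yeast carrying a defined mutation is treated with each compound, and growth is compared with that of vehicle-exposed cells to give inhibition.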

[11] = NCI Yeast Anticancer Drug Screen. Data for the wt2 strain (AID 169);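 further: 0% = growth of vehicle-treated yeast cultures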; details: S. cerevisiae wt2 strain growth inhibition, stronger effect = higher value
Summary of the method: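 Read-out: growth inhibition versus vehicle-treated control cultures after compound exposure of the yeast strain.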

[12] = NCI Yeast Anticancer Drug Screen. Data for the mlh1 strain (AID 171);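 further: 0% = growth of vehicle-treated control cultures of the same strain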; details: S. cerevisiae mlh1 strain growth inhibition, stronger effect = higher value
Summary of the method: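 Read-out: growth inhibition versus vehicle controls. Strain: engineered yeast with a defined DNA repair or cell cycle defect, compound-treated.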

[13] = NCI Yeast Anticancer Drug Screen. Data for the sgs1 strain (AID 173);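 further: 0% = growth of vehicle-only control cultures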; details: S. cerevisiae sgs1 mutant, stronger effect = higher value
Summary of the method: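 Read-out: yeast growth inhibition relative to vehicle controls, following compound exposure of a strain with a defined DNA repair/cell cycle alteration.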

[14] = NCI Yeast Anticancer Drug Screen. Data for the mlh1 rad18 strain (AID 175); details: S. cerevisiae mlh1 rad18 strain growth inhibition, stronger effect = higher value
Summary of the method: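 Yeast w/ defined DNA-repair lesions; compound exposure; growth vs vehicle controls → % inhibition.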

[15] = NCI Yeast Anticancer Drug Screen. Data for the rad18 strain (AID 177); details: S. cerevisiae rad18 mutant growth inhibition, stronger effect = higher value
Summary of the method: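 Readout: growth inhibition vs vehicle controls. Cells: genetically altered yeast strain, DNA repair defect.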

[16] = at 5.0 µM (retest, dose inferred, filed as 0.5)
[17] = at 50.0 µM (retest, dose inferred, filed as 5.0)

Compound: Cc1cccc[n+]1C1CCc2c(ccc3ccccc23)C1=O (stereo unspecified)
- growth inhibition ([1]; at 1.2 µM): 5%
- growth inhibition ([1]; at 3.7 µM): 2%
- growth inhibition ([1]; at 11.0 µM): 1%
- growth inhibition ([1]; at 33.0 µM): 14%
- growth inhibition ([1]; at 100.0 µM): 70% (active)
- growth inhibition ([2]; at 1.2 µM): 6%
- growth inhibition ([2]; at 3.7 µM): 9%
- growth inhibition ([2]; at 11.0 µM): 8%
- growth inhibition ([2]; at 33.0 µM): 37%
- growth inhibition ([2]; at 100.0 µM): 63%
- growth inhibition ([3]; at 1.2 µM): -4%
- growth inhibition ([3]; at 3.7 µM): 2%
- growth inhibition ([3]; at 11.0 µM): 0%
- growth inhibition ([3]; at 33.0 µM): 2%
- growth inhibition ([3]; at 100.0 µM): 35%
- growth inhibition ([4]; at 1.2 µM): 5%
- growth inhibition ([4]; at 3.7 µM): 2%
- growth inhibition [4, 16]: -1%
- growth inhibition ([4]; at 11.0 µM): 0%
- growth inhibition ([4]; at 33.0 µM): 16%
- growth inhibition [4, 17]: 40%
- growth inhibition ([4]; at 50.0 µM): 74.9% (active)
- growth inhibition ([4]; at 100.0 µM): 68%
- growth inhibition ([5]; at 1.2 µM): -1%
- growth inhibition ([5]; at 3.7 µM): -4%
- growth inhibition [5, 16]: 2%
- growth inhibition ([5]; at 11.0 µM): -1%
- growth inhibition ([5]; at 33.0 µM): 2%
- growth inhibition [5, 17]: 70% (active)
- growth inhibition ([5]; at 50.0 µM): 74.3% (active)
- growth inhibition ([5]; at 100.0 µM): 62%
- growth inhibition ([6]; at 1.2 µM): 4%
- growth inhibition ([6]; at 3.7 µM): 2%
- growth inhibition ([6]; at 11.0 µM): 3%
- growth inhibition ([6]; at 33.0 µM): 12%
- growth inhibition ([6]; at 100.0 µM): 61%
- growth inhibition [7, 16]: 3%
- growth inhibition [7, 17]: 55%
- growth inhibition ([7]; at 50.0 µM): 93.3% (active)
- growth inhibition ([8]; at 1.2 µM): -6%
- growth inhibition ([8]; at 3.7 µM): -3%
- growth inhibition ([8]; at 11.0 µM): -5%
- growth inhibition ([8]; at 33.0 µM): -1%
- growth inhibition ([8]; at 100.0 µM): 48%
- growth inhibition [9, 16]: 0%
- growth inhibition [9, 17]: 26%
- growth inhibition ([9]; at 50.0 µM): 26.6%
- growth inhibition ([10]; at 1.2 µM): -2%
- growth inhibition ([10]; at 3.7 µM): 0%
- growth inhibition [10, 16]: -4%
- growth inhibition ([10]; at 11.0 µM): 3%
- growth inhibition ([10]; at 33.0 µM): 18%
- growth inhibition [10, 17]: 70% (active)
- growth inhibition ([10]; at 50.0 µM): 98.2% (active)
- growth inhibition ([10]; at 100.0 µM): 72% (active)
- growth inhibition ([11]; at 1.2 µM): -6%
- growth inhibition ([11]; at 3.7 µM): -8%
- growth inhibition ([11]; at 11.0 µM): -11%
- growth inhibition ([11]; at 33.0 µM): -9%
- growth inhibition ([11]; at 100.0 µM): 65%
- growth inhibition ([12]; at 1.2 µM): 2%
- growth inhibition ([12]; at 3.7 µM): 1%
- growth inhibition ([12]; at 11.0 µM): 2%
- growth inhibition ([12]; at 33.0 µM): 10%
- growth inhibition ([12]; at 100.0 µM): 68%
- growth inhibition ([13]; at 1.2 µM): -14%
- growth inhibition ([13]; at 3.7 µM): -6%
- growth inhibition ([13]; at 11.0 µM): -26%
- growth inhibition ([13]; at 33.0 µM): -5%
- growth inhibition ([13]; at 100.0 µM): 69%
- growth inhibition [14, 16]: 2%
- growth inhibition [14, 17]: 73% (active)
- growth inhibition ([14]; at 50.0 µM): 89.7% (active)
- growth inhibition ([15]; at 1.2 µM): 2%
- growth inhibition ([15]; at 3.7 µM): 3%
- growth inhibition ([15]; at 11.0 µM): 2%
- growth inhibition ([15]; at 33.0 µM): 6%
- growth inhibition ([15]; at 100.0 µM): 79% (active)

Compound: COc1cc(C2c3cc4c(cc3OC(OC(C)=O)C2C)OCO4)cc(OC)c1OC (stereo unspecified)
- growth inhibition ([1]; at 1.2 µM): -1%
- growth inhibition ([1]; at 3.7 µM): -2%
- growth inhibition ([1]; at 11.0 µM): -2%
- growth inhibition ([1]; at 33.0 µM): -5%
- growth inhibition ([1]; at 100.0 µM): 82% (active)
- growth inhibition ([2]; at 1.2 µM): -3%
- growth inhibition ([2]; at 3.7 µM): -1%
- growth inhibition ([2]; at 11.0 µM): 1%
- growth inhibition ([2]; at 33.0 µM): -1%
- growth inhibition ([2]; at 100.0 µM): 5%
- growth inhibition ([3]; at 1.2 µM): -2%
- growth inhibition ([3]; at 3.7 µM): -1%
- growth inhibition ([3]; at 11.0 µM): -10%
- growth inhibition ([3]; at 33.0 µM): -12%
- growth inhibition ([3]; at 100.0 µM): 43%
- growth inhibition ([4]; at 1.2 µM): -1%
- growth inhibition ([4]; at 3.7 µM): -1%
- growth inhibition [4, 16]: 1%
- growth inhibition ([4]; at 11.0 µM): -5%
- growth inhibition ([4]; at 33.0 µM): -5%
- growth inhibition [4, 17]: 49%
- growth inhibition ([4]; at 50.0 µM): -0.3%
- growth inhibition ([4]; at 100.0 µM): 77% (active)
- growth inhibition ([5]; at 1.2 µM): -6%
- growth inhibition ([5]; at 3.7 µM): 0%
- growth inhibition [5, 16]: -4%
- growth inhibition ([5]; at 11.0 µM): -1%
- growth inhibition ([5]; at 33.0 µM): -5%
- growth inhibition [5, 17]: 5%
- growth inhibition ([5]; at 50.0 µM): 2.6%
- growth inhibition ([5]; at 100.0 µM): 56%
- growth inhibition ([6]; at 1.2 µM): -3%
- growth inhibition ([6]; at 3.7 µM): -4%
- growth inhibition ([6]; at 11.0 µM): -11%
- growth inhibition ([6]; at 33.0 µM): -10%
- growth inhibition ([6]; at 100.0 µM): 52%
- growth inhibition [7, 16]: -8%
- growth inhibition [7, 17]: 29%
- growth inhibition ([7]; at 50.0 µM): -4.55%
- growth inhibition ([8]; at 1.2 µM): -7%
- growth inhibition ([8]; at 3.7 µM): -7%
- growth inhibition ([8]; at 11.0 µM): -18%
- growth inhibition ([8]; at 33.0 µM): -13%
- growth inhibition ([8]; at 100.0 µM): 72% (active)
- growth inhibition [9, 16]: -14%
- growth inhibition [9, 17]: 3%
- growth inhibition ([9]; at 50.0 µM): -13.1%
- growth inhibition ([10]; at 1.2 µM): 5%
- growth inhibition ([10]; at 3.7 µM): 5%
- growth inhibition [10, 16]: 17%
- growth inhibition ([10]; at 11.0 µM): 22%
- growth inhibition ([10]; at 33.0 µM): 38%
- growth inhibition [10, 17]: 58%
- growth inhibition ([10]; at 50.0 µM): 35.6%
- growth inhibition ([10]; at 100.0 µM): 89% (active)
- growth inhibition ([11]; at 1.2 µM): -2%
- growth inhibition ([11]; at 3.7 µM): -5%
- growth inhibition ([11]; at 11.0 µM): -6%
- growth inhibition ([11]; at 33.0 µM): -13%
- growth inhibition ([11]; at 100.0 µM): 66%
- growth inhibition ([12]; at 1.2 µM): -2%
- growth inhibition ([12]; at 3.7 µM): -5%
- growth inhibition ([12]; at 11.0 µM): -2%
- growth inhibition ([12]; at 33.0 µM): -7%
- growth inhibition ([12]; at 100.0 µM): 69%
- growth inhibition ([13]; at 1.2 µM): -3%
- growth inhibition ([13]; at 3.7 µM): -2%
- growth inhibition ([13]; at 11.0 µM): -3%
- growth inhibition ([13]; at 33.0 µM): -3%
- growth inhibition ([13]; at 100.0 µM): 79% (active)
- growth inhibition [14, 16]: -4%
- growth inhibition [14, 17]: 23%
- growth inhibition ([14]; at 50.0 µM): -2.5%
